{"source": "the supplement of paper PMC7156485", "data": [{"test_system": "HCC1569", "assay": "cell number relative to DMSO (% of DMSO); higher = more cells (less growth inhibition / toxicity)", "details": "concentration: 10 µM; 24 h", "in_short": "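Cell number or H1.0 nuclear intensity appears as percent of the plate control, based on the median of replicates. Measurements came from HCC1569 and TDF cells exposed in triplicate to compounds at 10 µM for 24 h at 37 °C, then imaged in six fields per well at ×10. Positional effects were smoothed out of HCC1569 values.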", "values": [{"smiles": "NCC(CP(=O)(O)O)c1ccc(Cl)cc1", "note": "(centres undefined) [Phaclofen]", "cell number": 106}, {"smiles": "Br.C=CCN1CCc2cccc3c2C1Cc1ccc(O)c(O)c1-3", "note": "(stereo not drawn) [R(-)-N-Allylnorapomorphine hydrobromide]", "cell number": 84.8}, {"smiles": "NC(=O)CN1CCCC1=O", "note": "[Piracetam]", "cell number": 99.5}, {"smiles": "CC(=O)C1CCC2C3CCC4CC(O)CCC4(C)C3C(=O)CC12C", "note": "(stereo not drawn) [5alpha-Pregnan-3alpha-ol-11,20-dione]", "cell number": 107}, {"smiles": "CN1C2CCC1CC(O)C2", "note": "(centres undefined) [Tropine]", "cell number": 102}, {"smiles": "C=CCN1CC(C)N(C(c2ccc(C(=O)N(CC)CC)cc2)c2cccc(OC)c2)CC1C", "note": "(centres undefined)", "cell number": 102}, {"smiles": "N#CC(C#N)=Cc1ccc(O)c(O)c1", "note": "[Tyrphostin 23]", "cell number": 92.8}, {"smiles": "O=C1C=CC(=O)C=C1", "note": "[p-Benzoquinone]", "cell number": 100}, {"smiles": "CCCN(CCC)C1CCc2ccc(O)cc2C1", "note": "(racemic)", "cell number": 102}, {"smiles": "C[N+]1(C)C2CCC1CC(OC(=O)C(CO)c1ccccc1)C2.[Br-]", "note": "(centres undefined) [Atropine methyl bromide]", "cell number": 102}, {"smiles": "Cl.O=c1[nH]oc2c1CCNC2", "note": "[THIP hydrochloride]", "cell number": 100}, {"smiles": "CC(N)C(O)c1ccc(O)c(O)c1", "note": "(single isomer, unassigned; (-)) [(-)-alpha-Methylnorepinephrine]", "cell number": 99.4}, {"smiles": "NC(Cn1oc(=O)[nH]c1=O)C(=O)O", "note": "(single isomer, unassigned; (+)) [(+)-Quisqualic acid]", "cell number": 101}, {"smiles": "Cl.NCCc1c[nH]c2ccccc12", "note": "[Tryptamine hydrochloride]", "cell number": 99.1}]}]}
